# According to ChEMBL document CHEMBL1961873, “Compounds: GSK PKIS; Assays: Nanosyn kinase panel” (2012):
# Legend:
# [1] = molecular target: T1, Inhibitor of nuclear factor kappa-B kinase subunit epsilon (Homo sapiens) (UniProt Q14164); conditions: at 1 µM;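 note: reported values are averaged percent inhibition figures against human IKKε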
# T1 sequence (whole entry): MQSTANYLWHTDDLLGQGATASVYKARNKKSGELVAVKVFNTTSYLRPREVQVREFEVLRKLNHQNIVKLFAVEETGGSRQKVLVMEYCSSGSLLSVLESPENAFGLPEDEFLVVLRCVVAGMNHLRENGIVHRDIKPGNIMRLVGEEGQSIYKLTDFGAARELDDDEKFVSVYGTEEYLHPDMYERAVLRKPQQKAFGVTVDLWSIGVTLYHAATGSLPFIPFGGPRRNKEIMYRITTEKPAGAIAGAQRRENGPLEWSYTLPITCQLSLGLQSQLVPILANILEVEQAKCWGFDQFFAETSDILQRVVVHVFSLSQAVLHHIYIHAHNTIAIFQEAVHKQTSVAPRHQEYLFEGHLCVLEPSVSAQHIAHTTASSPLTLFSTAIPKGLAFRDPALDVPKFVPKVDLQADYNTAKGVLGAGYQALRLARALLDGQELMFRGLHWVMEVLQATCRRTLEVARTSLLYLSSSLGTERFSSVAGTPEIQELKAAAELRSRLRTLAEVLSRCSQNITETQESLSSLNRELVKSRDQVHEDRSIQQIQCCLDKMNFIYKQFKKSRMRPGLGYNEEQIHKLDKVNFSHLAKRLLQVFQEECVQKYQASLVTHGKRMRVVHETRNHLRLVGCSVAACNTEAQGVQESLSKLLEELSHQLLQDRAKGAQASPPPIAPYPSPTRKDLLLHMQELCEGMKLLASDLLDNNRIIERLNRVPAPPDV
# [2] = molecular target: T2, Serine/threonine-protein kinase Nek1 (Homo sapiens) (UniProt Q96PY6); conditions: at 0.1 µM
# T2 sequence (whole entry): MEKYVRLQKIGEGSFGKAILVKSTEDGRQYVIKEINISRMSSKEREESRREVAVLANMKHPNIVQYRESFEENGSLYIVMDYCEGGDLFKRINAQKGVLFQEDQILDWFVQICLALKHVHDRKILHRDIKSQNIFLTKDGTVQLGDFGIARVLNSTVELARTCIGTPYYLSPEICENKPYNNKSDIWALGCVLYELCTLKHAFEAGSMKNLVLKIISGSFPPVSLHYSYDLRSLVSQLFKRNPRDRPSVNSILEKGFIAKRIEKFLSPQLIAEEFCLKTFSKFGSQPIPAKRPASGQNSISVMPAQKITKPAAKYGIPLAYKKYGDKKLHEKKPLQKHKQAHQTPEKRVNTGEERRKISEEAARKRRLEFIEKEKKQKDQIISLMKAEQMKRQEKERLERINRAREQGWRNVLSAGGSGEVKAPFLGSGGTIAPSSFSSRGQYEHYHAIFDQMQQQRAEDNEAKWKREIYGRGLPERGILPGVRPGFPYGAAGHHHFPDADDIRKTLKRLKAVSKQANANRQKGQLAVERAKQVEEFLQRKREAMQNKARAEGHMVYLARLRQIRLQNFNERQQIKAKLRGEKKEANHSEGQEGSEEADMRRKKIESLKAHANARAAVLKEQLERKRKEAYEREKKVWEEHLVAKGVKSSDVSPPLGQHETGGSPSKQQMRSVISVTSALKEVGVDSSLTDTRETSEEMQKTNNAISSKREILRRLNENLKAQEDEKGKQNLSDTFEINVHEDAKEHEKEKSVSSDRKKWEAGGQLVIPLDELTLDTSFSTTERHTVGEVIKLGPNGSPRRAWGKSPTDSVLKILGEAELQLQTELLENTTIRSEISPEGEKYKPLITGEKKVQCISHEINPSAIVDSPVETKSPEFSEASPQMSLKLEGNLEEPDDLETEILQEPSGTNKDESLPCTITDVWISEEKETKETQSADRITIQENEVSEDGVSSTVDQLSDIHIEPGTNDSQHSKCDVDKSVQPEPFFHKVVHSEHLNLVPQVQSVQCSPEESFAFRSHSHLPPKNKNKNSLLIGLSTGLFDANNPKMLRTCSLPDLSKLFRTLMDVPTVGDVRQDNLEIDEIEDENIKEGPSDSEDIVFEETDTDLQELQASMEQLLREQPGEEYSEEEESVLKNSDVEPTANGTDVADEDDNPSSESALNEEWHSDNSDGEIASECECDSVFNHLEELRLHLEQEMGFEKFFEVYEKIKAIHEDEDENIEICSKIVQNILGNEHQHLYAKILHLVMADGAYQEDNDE
# [3] = molecular target: T2, Serine/threonine-protein kinase Nek1 (Homo sapiens); conditions: at 1 µM
# [4] = molecular target: T3, Serine/threonine-protein kinase Nek2 (Homo sapiens) (UniProt P51955); conditions: at 0.1 µM
# T3 sequence (whole entry): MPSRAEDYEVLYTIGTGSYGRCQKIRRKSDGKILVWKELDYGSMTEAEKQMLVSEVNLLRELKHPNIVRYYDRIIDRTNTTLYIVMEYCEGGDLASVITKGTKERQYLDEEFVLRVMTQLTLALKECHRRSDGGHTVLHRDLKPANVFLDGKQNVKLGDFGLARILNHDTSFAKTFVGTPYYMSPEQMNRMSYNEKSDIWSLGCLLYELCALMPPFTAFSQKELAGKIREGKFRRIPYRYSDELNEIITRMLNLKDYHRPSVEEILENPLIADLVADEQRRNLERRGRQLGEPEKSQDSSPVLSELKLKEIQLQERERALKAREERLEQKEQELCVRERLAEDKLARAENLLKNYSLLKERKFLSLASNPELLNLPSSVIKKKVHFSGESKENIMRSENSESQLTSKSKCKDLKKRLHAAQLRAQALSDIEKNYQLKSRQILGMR
# [5] = molecular target: T3, Serine/threonine-protein kinase Nek2 (Homo sapiens); conditions: at 1 µM
# [6] = molecular target: Serine/threonine-protein kinase Nek6 (Homo sapiens) (UniProt Q9HC98); conditions: at 0.1 µM
# Sequence of Serine/threonine-protein kinase Nek6 (Homo sapiens) (Q9HC98 whole entry): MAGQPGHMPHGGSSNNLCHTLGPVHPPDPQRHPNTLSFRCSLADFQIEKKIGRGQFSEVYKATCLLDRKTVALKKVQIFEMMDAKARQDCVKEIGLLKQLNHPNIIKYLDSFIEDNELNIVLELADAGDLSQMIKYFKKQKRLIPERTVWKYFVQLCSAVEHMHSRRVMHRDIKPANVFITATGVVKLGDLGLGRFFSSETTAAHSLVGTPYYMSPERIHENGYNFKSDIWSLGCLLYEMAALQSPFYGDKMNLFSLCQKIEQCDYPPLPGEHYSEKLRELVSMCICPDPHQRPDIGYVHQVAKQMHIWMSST
# [7] = molecular target: Serine/threonine-protein kinase Nek6 (Homo sapiens) (UniProt Q9HC98); conditions: at 1 µM
# [8] = molecular target: Serine/threonine-protein kinase Nek7 (Homo sapiens) (UniProt Q8TDX7); conditions: at 0.1 µM
# Sequence of Serine/threonine-protein kinase Nek7 (Homo sapiens) (Q8TDX7 whole entry, looked up): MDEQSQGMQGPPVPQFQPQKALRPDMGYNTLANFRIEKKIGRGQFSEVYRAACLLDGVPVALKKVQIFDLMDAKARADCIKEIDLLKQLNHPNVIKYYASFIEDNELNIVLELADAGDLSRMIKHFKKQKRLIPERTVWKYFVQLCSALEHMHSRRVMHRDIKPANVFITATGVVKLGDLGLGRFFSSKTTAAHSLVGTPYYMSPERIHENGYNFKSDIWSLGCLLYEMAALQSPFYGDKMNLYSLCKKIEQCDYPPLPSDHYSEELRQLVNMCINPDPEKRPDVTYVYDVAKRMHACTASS
# [9] = molecular target: Serine/threonine-protein kinase Nek7 (Homo sapiens) (UniProt Q8TDX7); conditions: at 1 µM
# [10] = molecular target: T4, Serine/threonine-protein kinase Nek9 (Homo sapiens) (UniProt Q8TD19); conditions: at 0.1 µM
# T4 sequence (whole entry): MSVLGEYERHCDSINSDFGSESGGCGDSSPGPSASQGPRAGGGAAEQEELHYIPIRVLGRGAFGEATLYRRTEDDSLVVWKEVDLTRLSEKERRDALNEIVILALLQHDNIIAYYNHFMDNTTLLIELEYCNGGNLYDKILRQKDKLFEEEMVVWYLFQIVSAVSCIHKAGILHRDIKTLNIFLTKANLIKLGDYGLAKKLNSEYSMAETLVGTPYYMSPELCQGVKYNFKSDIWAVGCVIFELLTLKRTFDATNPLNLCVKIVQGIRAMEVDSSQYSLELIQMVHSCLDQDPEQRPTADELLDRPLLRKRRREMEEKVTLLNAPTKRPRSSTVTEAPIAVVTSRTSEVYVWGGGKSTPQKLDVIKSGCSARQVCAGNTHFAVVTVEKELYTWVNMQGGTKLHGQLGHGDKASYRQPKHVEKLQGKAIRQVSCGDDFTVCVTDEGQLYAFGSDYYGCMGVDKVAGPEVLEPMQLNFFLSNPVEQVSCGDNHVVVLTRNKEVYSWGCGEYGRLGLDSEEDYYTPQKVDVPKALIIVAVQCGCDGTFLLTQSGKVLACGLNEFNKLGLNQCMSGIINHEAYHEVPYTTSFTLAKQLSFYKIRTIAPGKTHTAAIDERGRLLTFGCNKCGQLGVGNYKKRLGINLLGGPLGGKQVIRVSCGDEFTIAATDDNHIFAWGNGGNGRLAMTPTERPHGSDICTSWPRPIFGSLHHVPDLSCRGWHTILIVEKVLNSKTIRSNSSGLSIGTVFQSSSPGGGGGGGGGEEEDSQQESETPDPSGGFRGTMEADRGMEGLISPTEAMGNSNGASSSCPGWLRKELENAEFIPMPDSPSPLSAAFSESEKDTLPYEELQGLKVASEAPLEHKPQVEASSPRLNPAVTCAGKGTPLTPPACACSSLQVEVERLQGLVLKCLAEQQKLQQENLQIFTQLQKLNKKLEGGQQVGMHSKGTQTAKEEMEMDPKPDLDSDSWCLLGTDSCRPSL
# [11] = molecular target: T4, Serine/threonine-protein kinase Nek9 (Homo sapiens); conditions: at 1 µM
# [12] = molecular target: Serine/threonine-protein kinase PLK1 (Homo sapiens) (UniProt P53350); conditions: at 0.1 µM
# Sequence of Serine/threonine-protein kinase PLK1 (Homo sapiens) (P53350 whole entry): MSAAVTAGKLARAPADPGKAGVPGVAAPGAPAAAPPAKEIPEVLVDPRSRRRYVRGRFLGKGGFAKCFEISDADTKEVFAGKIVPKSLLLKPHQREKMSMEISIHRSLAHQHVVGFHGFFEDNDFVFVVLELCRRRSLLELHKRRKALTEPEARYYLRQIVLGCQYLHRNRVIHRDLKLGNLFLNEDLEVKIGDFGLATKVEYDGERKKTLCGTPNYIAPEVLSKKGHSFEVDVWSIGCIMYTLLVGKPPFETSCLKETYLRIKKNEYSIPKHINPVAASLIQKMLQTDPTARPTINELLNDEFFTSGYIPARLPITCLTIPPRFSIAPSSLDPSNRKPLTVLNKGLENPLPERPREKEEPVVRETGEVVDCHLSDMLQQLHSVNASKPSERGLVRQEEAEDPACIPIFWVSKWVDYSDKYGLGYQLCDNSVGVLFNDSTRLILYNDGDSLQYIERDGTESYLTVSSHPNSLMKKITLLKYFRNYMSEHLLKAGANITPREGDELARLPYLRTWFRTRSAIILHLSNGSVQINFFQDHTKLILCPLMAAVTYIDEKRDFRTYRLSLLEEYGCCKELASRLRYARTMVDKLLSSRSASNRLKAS
# [13] = molecular target: Serine/threonine-protein kinase PLK1 (Homo sapiens) (UniProt P53350); conditions: at 1 µM
# [14] = molecular target: T5, Dual specificity protein kinase TTK (Homo sapiens) (UniProt P33981); conditions: at 0.1 µM
# T5 sequence (whole entry): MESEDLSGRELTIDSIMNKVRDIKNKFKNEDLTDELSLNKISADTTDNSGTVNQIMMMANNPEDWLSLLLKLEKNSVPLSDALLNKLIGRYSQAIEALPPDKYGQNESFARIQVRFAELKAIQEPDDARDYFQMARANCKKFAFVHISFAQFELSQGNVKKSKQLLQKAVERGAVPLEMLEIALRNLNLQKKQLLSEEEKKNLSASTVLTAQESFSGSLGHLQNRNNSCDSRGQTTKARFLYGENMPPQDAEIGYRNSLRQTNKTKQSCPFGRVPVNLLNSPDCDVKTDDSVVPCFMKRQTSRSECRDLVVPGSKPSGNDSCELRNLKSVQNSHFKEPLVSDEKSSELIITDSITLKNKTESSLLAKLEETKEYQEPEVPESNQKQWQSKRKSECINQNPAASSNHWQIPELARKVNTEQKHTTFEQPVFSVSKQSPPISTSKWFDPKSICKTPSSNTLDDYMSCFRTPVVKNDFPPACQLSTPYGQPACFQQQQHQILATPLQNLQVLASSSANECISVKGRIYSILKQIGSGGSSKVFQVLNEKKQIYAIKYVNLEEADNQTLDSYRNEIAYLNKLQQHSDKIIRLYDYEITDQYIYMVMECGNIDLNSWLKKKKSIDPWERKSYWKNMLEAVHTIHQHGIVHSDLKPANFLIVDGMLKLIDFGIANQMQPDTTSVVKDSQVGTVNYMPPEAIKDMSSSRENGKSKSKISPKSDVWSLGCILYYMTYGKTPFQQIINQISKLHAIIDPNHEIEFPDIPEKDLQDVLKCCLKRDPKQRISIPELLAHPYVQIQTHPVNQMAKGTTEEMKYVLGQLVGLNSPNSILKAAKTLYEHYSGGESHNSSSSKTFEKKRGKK
# [15] = test system: T6, Receptor-type tyrosine-protein kinase FLT3 (Homo sapiens), P36888 [D835Y]; conditions: at 1 µM
# T6 sequence (whole entry): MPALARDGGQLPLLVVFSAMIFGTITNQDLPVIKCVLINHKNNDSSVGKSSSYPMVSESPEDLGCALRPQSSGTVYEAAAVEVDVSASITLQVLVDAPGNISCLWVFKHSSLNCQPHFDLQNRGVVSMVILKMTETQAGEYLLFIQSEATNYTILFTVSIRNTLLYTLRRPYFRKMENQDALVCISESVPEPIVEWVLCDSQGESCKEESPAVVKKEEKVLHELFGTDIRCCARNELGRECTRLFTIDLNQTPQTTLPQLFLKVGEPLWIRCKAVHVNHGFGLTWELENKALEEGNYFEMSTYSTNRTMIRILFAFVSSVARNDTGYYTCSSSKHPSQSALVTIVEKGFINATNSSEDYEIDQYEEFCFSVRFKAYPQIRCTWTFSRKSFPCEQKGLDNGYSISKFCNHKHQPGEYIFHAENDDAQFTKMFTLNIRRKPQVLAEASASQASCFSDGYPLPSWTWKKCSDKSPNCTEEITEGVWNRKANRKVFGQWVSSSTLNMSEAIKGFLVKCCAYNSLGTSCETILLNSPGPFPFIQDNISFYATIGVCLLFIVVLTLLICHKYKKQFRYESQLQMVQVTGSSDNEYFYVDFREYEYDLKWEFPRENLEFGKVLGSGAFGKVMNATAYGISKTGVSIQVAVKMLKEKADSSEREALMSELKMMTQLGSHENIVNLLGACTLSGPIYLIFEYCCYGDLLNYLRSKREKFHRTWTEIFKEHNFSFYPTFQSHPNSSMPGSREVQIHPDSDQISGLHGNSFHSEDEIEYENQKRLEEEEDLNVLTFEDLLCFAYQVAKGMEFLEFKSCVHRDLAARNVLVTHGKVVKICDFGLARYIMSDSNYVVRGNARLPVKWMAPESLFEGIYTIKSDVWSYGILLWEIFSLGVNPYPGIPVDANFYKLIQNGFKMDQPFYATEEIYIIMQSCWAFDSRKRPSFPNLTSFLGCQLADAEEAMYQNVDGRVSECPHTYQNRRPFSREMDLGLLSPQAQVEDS
# [16] = molecular target: Vascular endothelial growth factor receptor 3 (Homo sapiens) (UniProt P35916); conditions: at 0.1 µM
# Sequence of Vascular endothelial growth factor receptor 3 (Homo sapiens) (P35916 whole entry): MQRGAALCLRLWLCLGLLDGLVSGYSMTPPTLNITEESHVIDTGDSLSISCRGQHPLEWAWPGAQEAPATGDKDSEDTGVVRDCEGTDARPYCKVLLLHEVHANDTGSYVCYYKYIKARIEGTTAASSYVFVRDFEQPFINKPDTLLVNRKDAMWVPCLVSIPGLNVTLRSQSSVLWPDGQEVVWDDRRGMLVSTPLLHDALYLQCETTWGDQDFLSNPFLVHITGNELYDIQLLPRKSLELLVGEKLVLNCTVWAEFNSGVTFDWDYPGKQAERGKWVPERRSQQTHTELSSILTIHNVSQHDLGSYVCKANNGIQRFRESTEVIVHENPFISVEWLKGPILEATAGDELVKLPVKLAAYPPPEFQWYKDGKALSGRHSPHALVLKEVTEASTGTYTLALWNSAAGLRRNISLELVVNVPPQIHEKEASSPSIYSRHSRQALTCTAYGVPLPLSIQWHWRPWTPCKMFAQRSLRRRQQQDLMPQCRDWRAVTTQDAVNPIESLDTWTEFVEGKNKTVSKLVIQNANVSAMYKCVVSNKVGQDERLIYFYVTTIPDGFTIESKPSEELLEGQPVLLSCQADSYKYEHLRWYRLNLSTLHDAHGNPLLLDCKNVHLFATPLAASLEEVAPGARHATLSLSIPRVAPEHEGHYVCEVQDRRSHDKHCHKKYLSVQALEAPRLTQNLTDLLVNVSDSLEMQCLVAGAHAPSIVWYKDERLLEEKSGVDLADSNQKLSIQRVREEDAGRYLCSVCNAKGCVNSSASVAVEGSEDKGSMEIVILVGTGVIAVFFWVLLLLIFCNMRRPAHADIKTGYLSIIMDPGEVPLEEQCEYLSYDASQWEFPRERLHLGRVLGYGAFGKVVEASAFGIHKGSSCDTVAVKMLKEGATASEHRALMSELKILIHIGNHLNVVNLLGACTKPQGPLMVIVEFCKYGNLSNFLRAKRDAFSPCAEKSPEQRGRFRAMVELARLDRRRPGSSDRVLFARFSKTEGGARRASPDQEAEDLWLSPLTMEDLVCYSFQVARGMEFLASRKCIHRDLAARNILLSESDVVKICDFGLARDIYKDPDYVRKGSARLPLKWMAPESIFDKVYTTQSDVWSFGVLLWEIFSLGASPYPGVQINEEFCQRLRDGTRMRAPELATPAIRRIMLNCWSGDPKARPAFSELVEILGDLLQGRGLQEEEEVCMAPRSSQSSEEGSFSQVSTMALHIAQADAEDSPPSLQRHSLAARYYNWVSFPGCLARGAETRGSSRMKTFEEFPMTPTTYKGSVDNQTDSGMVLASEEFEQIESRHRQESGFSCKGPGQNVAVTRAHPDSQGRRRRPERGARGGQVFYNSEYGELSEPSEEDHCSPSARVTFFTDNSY
# [17] = molecular target: Vascular endothelial growth factor receptor 3 (Homo sapiens) (UniProt P35916); conditions: at 1 µM
# [18] = molecular target: Macrophage colony-stimulating factor 1 receptor (Homo sapiens) (UniProt P07333); conditions: at 0.1 µM
# Sequence of Macrophage colony-stimulating factor 1 receptor (Homo sapiens) (P07333 whole entry): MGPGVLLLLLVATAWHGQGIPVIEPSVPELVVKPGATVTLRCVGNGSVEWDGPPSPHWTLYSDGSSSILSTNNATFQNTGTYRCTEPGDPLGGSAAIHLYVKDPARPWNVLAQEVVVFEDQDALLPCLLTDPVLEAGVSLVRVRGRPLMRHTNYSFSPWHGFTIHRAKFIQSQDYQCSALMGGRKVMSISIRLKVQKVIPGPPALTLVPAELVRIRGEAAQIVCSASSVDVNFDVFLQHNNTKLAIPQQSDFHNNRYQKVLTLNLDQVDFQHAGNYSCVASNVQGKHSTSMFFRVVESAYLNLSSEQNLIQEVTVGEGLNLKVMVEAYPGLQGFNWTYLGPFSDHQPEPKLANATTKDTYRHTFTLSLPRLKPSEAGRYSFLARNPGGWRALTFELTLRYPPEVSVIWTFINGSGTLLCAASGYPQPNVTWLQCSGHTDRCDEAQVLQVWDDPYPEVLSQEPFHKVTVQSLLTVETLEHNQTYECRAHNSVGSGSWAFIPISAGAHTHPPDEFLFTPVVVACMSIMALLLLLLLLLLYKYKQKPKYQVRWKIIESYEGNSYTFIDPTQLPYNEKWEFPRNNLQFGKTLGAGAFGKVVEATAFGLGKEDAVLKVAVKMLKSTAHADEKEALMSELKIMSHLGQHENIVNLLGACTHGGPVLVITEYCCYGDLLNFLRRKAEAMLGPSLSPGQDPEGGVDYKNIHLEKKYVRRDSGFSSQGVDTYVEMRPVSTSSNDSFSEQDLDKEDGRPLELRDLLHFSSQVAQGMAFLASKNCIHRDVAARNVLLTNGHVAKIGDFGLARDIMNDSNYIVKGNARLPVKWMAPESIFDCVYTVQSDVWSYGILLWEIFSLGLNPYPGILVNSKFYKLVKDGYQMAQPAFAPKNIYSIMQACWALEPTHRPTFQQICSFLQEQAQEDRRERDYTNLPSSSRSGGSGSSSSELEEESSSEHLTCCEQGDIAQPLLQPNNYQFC
# [19] = molecular target: Macrophage colony-stimulating factor 1 receptor (Homo sapiens) (UniProt P07333); conditions: at 1 µM
# [20] = molecular target: Tyrosine-protein kinase Fyn (Homo sapiens) (UniProt P06241); conditions: at 0.1 µM
# Sequence of Tyrosine-protein kinase Fyn (Homo sapiens) (P06241 2-537 limits assumed): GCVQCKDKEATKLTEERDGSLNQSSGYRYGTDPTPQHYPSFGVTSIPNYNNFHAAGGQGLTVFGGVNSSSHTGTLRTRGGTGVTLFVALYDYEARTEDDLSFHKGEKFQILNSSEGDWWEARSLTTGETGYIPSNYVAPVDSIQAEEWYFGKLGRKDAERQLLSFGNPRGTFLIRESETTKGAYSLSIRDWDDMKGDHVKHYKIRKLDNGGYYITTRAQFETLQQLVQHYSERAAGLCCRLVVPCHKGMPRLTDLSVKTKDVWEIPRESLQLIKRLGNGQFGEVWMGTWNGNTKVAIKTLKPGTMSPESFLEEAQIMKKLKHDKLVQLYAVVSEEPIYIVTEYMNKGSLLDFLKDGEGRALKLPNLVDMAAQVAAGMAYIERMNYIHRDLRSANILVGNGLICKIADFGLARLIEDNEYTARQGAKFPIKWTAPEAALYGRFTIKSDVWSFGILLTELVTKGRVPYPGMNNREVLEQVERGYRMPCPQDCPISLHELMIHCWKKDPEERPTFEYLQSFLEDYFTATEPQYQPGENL
smiles,measurement,setting,value
Oc1cccc(-c2nc(-c3ccccc3)[nH]c2-c2ccncc2)c1,inhibition,[1],4.72%
same,inhibition,[2],2.81%
same,inhibition,[3],3.39%
same,inhibition,[4],3.98%
same,inhibition,[5],4.3%
same,inhibition,[6],-0.13%
same,inhibition,[7],4.45%
same,inhibition,[8],4.5%
same,inhibition,[9],5.32%
same,inhibition,[10],9.92%
same,inhibition,[11],6.73%
same,inhibition,[12],4.15%
same,inhibition,[13],1.85%
same,inhibition,[14],3.33%
same,inhibition,[15],22.4%
same,inhibition,[16],7.41%
same,inhibition,[17],30.4%
same,inhibition,[18],1.63%
same,inhibition,[19],5.02%
same,inhibition,[20],3.67%
